Residual activity data for one molecule are collected here from ChEMBL document CHEMBL2218924, “A broad activity screen in support of a chemogenomic map for kinase signalling research and drug discovery” (Biochem J, 2013).

Assay [1] addresses T1, Ephrin type-B receptor 1 (Homo sapiens) (UniProt P54762).
T1 sequence (whole entry): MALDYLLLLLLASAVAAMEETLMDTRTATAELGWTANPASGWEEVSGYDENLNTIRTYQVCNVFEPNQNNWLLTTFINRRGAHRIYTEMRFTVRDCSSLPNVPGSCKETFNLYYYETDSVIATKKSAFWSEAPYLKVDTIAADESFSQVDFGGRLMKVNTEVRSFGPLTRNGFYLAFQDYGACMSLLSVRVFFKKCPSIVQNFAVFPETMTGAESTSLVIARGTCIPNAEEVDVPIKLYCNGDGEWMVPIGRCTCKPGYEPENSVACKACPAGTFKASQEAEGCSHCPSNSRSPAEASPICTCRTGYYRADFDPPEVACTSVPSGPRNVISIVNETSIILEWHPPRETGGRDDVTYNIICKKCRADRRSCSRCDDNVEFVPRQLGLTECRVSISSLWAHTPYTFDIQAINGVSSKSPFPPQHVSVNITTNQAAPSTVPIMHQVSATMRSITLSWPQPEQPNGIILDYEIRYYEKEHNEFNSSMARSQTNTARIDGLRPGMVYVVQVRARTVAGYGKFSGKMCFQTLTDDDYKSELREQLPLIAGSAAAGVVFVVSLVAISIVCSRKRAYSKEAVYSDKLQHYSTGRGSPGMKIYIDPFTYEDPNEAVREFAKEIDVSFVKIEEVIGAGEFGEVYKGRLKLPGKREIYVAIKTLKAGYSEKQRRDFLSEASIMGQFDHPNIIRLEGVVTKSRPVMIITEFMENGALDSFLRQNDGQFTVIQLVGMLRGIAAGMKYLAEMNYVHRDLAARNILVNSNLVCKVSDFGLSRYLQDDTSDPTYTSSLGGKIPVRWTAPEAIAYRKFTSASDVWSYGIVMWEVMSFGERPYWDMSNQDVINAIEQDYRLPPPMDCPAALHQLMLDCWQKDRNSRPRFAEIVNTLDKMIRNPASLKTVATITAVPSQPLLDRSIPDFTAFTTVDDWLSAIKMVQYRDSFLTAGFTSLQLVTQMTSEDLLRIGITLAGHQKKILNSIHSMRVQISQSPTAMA
As to conditions: at 10 µM; call rule not given here.

The target of assay [2] is T2, Ephrin type-B receptor 2 (Homo sapiens) (UniProt P29323).
T2 sequence (whole entry): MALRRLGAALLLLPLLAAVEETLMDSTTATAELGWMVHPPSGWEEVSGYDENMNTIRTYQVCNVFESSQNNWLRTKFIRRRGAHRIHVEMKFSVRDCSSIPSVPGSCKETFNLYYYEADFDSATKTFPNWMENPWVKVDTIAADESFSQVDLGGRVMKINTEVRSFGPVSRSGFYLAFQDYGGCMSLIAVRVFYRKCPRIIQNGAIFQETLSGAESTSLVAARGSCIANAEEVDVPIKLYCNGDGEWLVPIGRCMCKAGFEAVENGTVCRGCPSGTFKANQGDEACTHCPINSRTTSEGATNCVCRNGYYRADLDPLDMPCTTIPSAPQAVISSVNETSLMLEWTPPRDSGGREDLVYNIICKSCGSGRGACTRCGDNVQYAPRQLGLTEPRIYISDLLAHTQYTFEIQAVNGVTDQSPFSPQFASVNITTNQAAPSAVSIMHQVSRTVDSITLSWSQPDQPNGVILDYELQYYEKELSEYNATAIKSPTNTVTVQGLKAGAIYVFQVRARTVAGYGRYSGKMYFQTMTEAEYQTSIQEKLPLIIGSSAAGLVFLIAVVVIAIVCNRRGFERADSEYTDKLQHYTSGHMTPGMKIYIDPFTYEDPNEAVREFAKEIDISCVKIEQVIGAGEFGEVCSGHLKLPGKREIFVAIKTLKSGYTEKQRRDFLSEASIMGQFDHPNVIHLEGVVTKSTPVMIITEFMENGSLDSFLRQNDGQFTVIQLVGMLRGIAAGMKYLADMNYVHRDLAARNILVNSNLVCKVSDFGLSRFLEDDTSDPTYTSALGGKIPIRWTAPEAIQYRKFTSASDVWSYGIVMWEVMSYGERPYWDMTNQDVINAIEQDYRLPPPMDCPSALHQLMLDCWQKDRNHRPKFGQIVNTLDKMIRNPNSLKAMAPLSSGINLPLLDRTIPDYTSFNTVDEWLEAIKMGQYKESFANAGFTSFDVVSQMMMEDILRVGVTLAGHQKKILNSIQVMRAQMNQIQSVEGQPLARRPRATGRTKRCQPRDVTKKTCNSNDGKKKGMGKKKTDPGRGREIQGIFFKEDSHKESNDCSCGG
As to conditions: at 1 µM.

Assay [3] deals with T2, Ephrin type-B receptor 2 (Homo sapiens). Particulars: at 10 µM.
The target in assay [4] is T3, Ephrin type-B receptor 3 (Homo sapiens) (UniProt P54753).
T3 sequence (whole entry): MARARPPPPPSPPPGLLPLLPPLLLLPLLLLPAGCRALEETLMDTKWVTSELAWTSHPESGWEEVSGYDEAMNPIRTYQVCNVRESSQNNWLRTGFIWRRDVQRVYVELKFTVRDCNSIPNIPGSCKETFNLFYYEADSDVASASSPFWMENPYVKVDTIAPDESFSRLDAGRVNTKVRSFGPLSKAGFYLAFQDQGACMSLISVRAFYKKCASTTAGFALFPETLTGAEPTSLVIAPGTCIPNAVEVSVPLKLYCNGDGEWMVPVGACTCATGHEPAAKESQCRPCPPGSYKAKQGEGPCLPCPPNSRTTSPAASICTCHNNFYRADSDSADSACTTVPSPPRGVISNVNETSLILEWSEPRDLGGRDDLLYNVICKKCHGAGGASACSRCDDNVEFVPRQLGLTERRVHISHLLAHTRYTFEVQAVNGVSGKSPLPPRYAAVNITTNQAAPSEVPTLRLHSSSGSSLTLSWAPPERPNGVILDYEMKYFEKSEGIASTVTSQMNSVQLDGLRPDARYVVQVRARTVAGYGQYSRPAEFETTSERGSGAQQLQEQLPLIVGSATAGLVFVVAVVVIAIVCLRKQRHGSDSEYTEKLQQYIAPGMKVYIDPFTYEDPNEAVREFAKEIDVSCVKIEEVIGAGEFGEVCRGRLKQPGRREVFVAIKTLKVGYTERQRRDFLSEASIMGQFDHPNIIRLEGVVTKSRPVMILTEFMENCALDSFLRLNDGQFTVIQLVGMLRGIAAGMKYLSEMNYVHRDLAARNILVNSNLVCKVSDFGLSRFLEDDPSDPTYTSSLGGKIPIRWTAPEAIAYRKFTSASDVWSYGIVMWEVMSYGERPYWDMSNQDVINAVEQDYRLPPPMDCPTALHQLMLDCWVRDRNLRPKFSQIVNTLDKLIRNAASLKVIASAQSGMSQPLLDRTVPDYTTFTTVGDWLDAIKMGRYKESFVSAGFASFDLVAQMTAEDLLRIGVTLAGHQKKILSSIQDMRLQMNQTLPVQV
As to conditions: at 1 µM.

The target in assay [5] is T3, Ephrin type-B receptor 3 (Homo sapiens). As to conditions: at 10 µM.
The target of assay [6] is T4, Ephrin type-B receptor 4 (Homo sapiens) (UniProt P54760).
T4 sequence (whole entry): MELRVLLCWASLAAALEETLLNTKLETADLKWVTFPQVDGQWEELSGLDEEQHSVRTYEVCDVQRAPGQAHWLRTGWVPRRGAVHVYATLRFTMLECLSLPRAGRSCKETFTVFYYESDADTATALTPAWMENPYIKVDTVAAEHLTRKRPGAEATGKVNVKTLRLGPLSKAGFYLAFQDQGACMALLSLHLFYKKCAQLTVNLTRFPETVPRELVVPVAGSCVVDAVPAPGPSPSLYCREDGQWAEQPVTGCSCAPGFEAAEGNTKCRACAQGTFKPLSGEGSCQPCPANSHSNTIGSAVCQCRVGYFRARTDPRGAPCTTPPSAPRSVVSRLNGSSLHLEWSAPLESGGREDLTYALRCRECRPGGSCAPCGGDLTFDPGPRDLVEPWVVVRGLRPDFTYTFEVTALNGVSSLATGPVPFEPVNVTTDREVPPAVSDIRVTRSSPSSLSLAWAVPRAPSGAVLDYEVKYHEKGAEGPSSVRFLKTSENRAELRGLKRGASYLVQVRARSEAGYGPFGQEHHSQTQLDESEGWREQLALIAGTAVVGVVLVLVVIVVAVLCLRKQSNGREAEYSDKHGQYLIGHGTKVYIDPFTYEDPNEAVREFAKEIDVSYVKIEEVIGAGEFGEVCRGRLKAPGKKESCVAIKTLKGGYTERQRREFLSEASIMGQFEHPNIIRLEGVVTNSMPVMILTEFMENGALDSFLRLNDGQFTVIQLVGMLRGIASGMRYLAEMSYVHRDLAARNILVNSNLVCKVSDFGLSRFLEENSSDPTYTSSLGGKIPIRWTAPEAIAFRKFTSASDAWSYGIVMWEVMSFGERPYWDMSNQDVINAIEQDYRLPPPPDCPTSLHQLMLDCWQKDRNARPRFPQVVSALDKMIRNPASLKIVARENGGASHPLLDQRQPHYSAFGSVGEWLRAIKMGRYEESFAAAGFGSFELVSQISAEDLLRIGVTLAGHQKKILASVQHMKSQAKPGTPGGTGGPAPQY
Particulars: at 1 µM.

Assay [7] addresses T4, Ephrin type-B receptor 4 (Homo sapiens). As to conditions: at 10 µM.
Assay [8] concerns the target Receptor tyrosine-protein kinase erbB-4 (Homo sapiens) (UniProt Q15303). As to conditions: at 1 µM.
For assay [9] the target is unchanged. As to conditions: at 10 µM.
The target in assay [10] is Focal adhesion kinase 1 (Homo sapiens) (UniProt Q05397). Particulars: at 1 µM.

For orientation: residual activity means the signal under treatment as a percentage of the control signal.

Sequence of Receptor tyrosine-protein kinase erbB-4 (Homo sapiens) (Q15303 whole entry): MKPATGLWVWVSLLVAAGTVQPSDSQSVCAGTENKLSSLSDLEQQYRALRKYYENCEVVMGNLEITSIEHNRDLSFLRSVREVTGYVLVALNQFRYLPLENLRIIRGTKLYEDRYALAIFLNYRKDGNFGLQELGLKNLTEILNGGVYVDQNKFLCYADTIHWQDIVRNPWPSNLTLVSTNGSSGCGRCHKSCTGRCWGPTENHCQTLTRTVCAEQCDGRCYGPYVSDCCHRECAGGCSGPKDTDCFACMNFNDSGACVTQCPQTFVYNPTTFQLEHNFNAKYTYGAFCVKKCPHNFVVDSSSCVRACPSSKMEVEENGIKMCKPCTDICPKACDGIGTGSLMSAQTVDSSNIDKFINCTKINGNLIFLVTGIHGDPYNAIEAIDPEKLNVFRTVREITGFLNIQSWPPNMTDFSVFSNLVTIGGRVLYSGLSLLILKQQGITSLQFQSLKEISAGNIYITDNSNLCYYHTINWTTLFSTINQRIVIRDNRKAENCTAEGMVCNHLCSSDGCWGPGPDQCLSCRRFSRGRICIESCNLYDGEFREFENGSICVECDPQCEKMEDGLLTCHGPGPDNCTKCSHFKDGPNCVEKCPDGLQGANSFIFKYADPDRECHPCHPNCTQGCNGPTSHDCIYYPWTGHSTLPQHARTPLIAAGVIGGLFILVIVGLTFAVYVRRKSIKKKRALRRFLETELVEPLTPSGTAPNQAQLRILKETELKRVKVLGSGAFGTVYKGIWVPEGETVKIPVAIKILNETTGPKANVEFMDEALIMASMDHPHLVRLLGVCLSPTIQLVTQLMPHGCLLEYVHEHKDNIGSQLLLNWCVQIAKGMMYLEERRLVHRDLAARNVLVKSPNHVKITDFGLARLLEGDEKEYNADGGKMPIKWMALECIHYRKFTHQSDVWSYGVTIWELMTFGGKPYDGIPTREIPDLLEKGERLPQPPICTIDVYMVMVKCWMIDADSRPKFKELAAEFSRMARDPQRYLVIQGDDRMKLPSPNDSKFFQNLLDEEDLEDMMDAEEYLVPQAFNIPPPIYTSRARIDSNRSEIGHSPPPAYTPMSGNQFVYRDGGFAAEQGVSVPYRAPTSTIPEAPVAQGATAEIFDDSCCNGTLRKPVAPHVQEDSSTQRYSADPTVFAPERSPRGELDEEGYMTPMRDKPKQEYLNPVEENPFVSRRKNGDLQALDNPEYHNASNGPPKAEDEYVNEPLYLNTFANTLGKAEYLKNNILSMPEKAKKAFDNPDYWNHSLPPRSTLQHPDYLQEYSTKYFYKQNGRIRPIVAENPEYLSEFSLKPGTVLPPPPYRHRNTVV
Sequence of Focal adhesion kinase 1 (Homo sapiens) (Q05397 2-1052 limits assumed): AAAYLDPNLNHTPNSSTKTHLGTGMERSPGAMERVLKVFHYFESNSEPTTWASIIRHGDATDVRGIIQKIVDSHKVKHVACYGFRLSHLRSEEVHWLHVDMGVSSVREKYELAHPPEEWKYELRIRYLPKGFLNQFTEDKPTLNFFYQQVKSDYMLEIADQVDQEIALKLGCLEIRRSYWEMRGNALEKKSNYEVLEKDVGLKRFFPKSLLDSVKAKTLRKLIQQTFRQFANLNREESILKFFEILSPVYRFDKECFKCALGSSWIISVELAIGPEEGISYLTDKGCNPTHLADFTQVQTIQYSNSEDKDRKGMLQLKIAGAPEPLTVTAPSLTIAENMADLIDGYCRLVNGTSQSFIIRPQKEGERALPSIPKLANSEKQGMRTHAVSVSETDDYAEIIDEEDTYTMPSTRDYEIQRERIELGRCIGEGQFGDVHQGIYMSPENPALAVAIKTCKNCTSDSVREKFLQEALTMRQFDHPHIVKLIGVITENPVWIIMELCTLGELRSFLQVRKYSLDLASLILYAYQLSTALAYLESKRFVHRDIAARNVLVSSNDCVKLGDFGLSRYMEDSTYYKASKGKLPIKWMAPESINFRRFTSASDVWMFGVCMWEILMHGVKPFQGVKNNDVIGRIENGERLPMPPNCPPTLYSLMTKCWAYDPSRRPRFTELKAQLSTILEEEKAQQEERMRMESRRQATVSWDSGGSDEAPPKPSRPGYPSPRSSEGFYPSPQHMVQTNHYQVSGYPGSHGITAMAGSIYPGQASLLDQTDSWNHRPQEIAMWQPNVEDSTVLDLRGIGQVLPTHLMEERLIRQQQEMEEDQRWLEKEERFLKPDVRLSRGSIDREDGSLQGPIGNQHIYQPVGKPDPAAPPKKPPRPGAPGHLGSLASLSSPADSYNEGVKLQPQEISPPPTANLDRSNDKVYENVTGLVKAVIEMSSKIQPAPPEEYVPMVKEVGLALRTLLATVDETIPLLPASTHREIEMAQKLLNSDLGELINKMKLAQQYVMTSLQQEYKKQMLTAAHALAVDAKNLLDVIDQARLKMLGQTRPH

Take `O=C(O)c1ccc2c3c1cccc3c(=O)n1c3ccccc3nc21`: the residual activity in assay [1] is 98%; in assay [2] it was 105%; in assay [3], 108%; in assay [4], 98% (inactive); in assay [5] it was 110%; in assay [6] it was 102%. Also, the residual activity in assay [7] was determined as 100%; in [8] it was 105%; in assay [9], 95%; in assay [10], 112%.
